Bioassay records from PubChem.
TDP1 cell noCPT = qHTS for Inhibitors of human tyrosyl-DNA phosphodiesterase 1 (TDP1): qHTS in cells in absence of CPT; 420,000 tested, 15% active; Potency, µM (top dose mostly 46.2 µM), actives largely listed as inhibitors; DT40 Tdp1-/- hTDP1 cells, no CPT, ATP luminescence, 48 h; note: nearly all actives have a fitted effect of over 55% in size
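Stably hTDP1-transfected Tdp1-null chicken DT40 cells were treated with library compounds minus camptothecin and grown for at least 48 hr at 37 °C, after which cellular ATP was quantified by luminescence.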
VDR inhibitor = blocks the human vitamin D receptor. P11473. VDR-SRC2-3 peptide fluorescence polarization, 2 h. Potency, µM, actives largely listed as inhibitors. 400,000 tested, 0.93% active. AID 504847
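Compounds are added to VDR with labelled SRC2-3 coactivator peptide and held 2 h at room temperature. Inhibition of the VDR–peptide interaction is then read as a change in fluorescence polarization.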
GCN5L2 inh = GCN5L2 (KAT2A) acetyltransferase inhibition. Q92830. 390,000 tested, 0.21% active. AID 504327. GCN5L2 HAT assay, ThioGlo1 CoA-SH fluorescence. Potency, µM (doses to about 58.9 µM), actives largely listed as inhibitors
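GCN5L2 (20nM final) in 50mM HEPES, 0.1mM EDTA pH 7.5, 0.01% Tween-20 was preincubated 15 min at room temperature with compound, then given ThioGlo1 (50uM), H3(1-25) peptide (75uM) and acetyl-CoA (70uM); CoA-thiol fluorescence (Ex340/Em540) was read at 0 and 20 min.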
PLK1 PBD block = inhibitors of human PLK1 polo-box domain binding; Plk1 PBD binding of FITC phosphopeptide, fluorescence polarization; 360,000 tested, 2.8% active; Potency, µM, hits mostly inhibitors; P53350; note: series mostly up to about 57 µM; nearly all actives have a fitted effect of over 65% in size
TDP1 cell CPT = DT40-hTDP1 cell growth loss with CPT | chicken DT40 Tdp1-/-;hTDP1 cells + 20 nM CPT, ATP luminescence, 48 h | Potency, µM (series often up to 46.2 µM), actives largely listed as inhibitors | 420,000 tested, 12% active | AID 686979; note: nearly all actives have a fitted effect of over 55% in size
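Chicken DT40 Tdp1-/- cells stably complemented with human TDP1 were seeded at 400 cells/well in medium containing 20 nM camptothecin, exposed to pin-transferred compounds, and grown at 37 °C for at least 48 hr. Viability was read as ATP luminescence.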
TDP1 inh = inhibitors of human tyrosyl-DNA phosphodiesterase TDP1. Q9NUW8. recombinant TDP1, AlphaScreen DNA substrate cleavage. Potency, µM (top dose mostly 130 µM), hits mostly inhibitors. 350,000 tested, 0.28% active. AID 485290; note: nearly all actives have a fitted effect of over 40% in size
Target sequence (Q9NUW8 whole entry, looked up): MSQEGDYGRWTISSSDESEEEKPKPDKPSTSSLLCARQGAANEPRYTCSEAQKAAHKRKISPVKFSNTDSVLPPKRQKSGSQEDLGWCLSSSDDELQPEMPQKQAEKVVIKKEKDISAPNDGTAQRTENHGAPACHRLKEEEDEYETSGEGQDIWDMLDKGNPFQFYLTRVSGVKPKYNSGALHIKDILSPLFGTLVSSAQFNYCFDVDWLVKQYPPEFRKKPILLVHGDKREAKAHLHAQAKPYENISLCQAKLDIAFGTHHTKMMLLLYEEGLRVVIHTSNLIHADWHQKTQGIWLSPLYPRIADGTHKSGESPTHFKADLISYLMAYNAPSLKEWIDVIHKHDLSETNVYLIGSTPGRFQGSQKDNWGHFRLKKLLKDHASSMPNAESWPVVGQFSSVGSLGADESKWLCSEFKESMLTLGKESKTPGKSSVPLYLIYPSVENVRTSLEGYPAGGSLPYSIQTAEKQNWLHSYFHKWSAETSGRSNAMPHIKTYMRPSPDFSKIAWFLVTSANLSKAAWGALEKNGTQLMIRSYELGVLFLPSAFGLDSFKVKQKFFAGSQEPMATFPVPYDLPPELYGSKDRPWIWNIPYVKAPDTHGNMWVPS
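AlphaScreen read-out: signal falls as enzyme removes the 3' tyrosine-FITC from a 5'-biotinylated DNA oligo (15 nM, 5 min, RT). Enzyme was E. coli-made recombinant Tdp1 at 1 nM, exposed to compound for 15 min beforehand; beads 10 ug/ml, 10 min.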
Each line names hits and unclear results; the compound was inactive in the other large screens; ! = not active in a repeat. Hits are enriched below; roughly 18% of the tested compounds scored in any of these assays. Calls come from the whole dose curve; as a rule, active = well fitted curve in the direction sought with a large enough effect; inconclusive = small, poorly fitted or top-dose-only effect, or another doubt; inactive = no such curve, though single readings can be large; an effect the other way counts as inactive or inconclusive.

Cc1cc(NC(=O)CCN2C(=O)C3C4C=CC(C4)C3C2=O)ccc1Br (configuration not stated)	none
Cc1onc(-c2ccccc2)c1C(=O)Nc1cc(C(F)(F)F)ccc1N1CCOCC1	TDP1 cell noCPT 2.9µM, TDP1 cell CPT 3.7µM
O=[N+]([O-])c1cccc(CN2C(COCc3ccccc3)CCC=CS2(=O)=O)c1 (configuration not stated)	none (no result: TDP1 cell noCPT, GCN5L2 inh, PLK1 PBD block, TDP1 cell CPT)
CCCCNC(=O)Nc1ccc2c(c1)N(C)C(=O)c1ccccc1S2	TDP1 cell noCPT 16µM, TDP1 cell CPT inconclusive
COC(=O)C(Sc1ccc(Cl)cc1)C1SC(=S)N(Cc2ccccc2)C1=O (configuration not stated)	TDP1 cell noCPT 2.06µM, PLK1 PBD block inconclusive, TDP1 cell CPT 2.91µM (no result: VDR inhibitor, GCN5L2 inh, TDP1 inh)
CCC[C@@H]1C[C@@]1(CCC)C(NC(=O)c1ccccc1)c1cccc(Cl)c1 (some centres not stated)	none (no result: TDP1 cell noCPT, VDR inhibitor, GCN5L2 inh, PLK1 PBD block, TDP1 cell CPT)
Cc1ccc(C(O)c2ncc(-c3ccc(Cl)cc3)[nH]2)c(C)c1 (configuration not stated)	TDP1 cell noCPT 16µM, TDP1 cell CPT inconclusive (no result: VDR inhibitor, GCN5L2 inh, TDP1 inh)
OCCc1ccc(O)c(-n2nc3ccccc3n2)c1	none
COc1cc(/C=C(/C#N)C(=O)Nc2ccccc2)ccc1OCc1ccc(C(=O)O)cc1	TDP1 cell noCPT inconclusive, PLK1 PBD block inconclusive
Cc1cc(C(=O)CSc2nncn2C)c(C)n1-c1ccccc1	none
COc1ccccc1C(=O)N/C(=C/c1cccc([N+](=O)[O-])c1)C(=O)Nc1cccc(C(=O)O)c1	TDP1 cell noCPT inconclusive, VDR inhibitor inconclusive, PLK1 PBD block 30µM, TDP1 cell CPT 21µM
C/C(=N\NC(=O)CC#N)C1COc2ccccc2O1 (configuration not stated)	TDP1 cell noCPT inconclusive, VDR inhibitor inconclusive, PLK1 PBD block 21µM, TDP1 cell CPT inconclusive
COc1cc(NC(=O)C2Cc3ccccc3N2C(=O)c2ccccc2)cc(OC)c1 (configuration not stated)	TDP1 cell noCPT inconclusive, TDP1 cell CPT inconclusive (no result: PLK1 PBD block)
O=C1c2ccccc2C(=O)c2c(NCCCN(CCO)CCO)cccc21	TDP1 cell noCPT 21µM, PLK1 PBD block inconclusive, TDP1 cell CPT inconclusive
CC(=O)Nc1nc(-c2ccc([N+](=O)[O-])cc2)cs1	TDP1 cell noCPT inconclusive, TDP1 cell CPT inconclusive
COc1ccc(NC(=O)C[C@@H]2C(=O)N(Cc3ccccc3)CC2(C)C)cc1	TDP1 cell noCPT 21µM (no result: VDR inhibitor, GCN5L2 inh, TDP1 inh)
Cc1ccc(N=N/C(=C\O)C(=O)c2ccncc2)cc1	TDP1 cell noCPT inconclusive, TDP1 cell CPT inconclusive
CC(C)(C)Cc1c(-c2ccc(Cl)cc2)nc2ccc(Cl)cn12	TDP1 cell noCPT inconclusive, TDP1 cell CPT inconclusive (no result: VDR inhibitor, GCN5L2 inh, TDP1 inh)
O=C(c1ccco1)N1CCN(Cc2cccc([N+](=O)[O-])c2)CC1	none
CC(=O)NCCc1c[nH]c2ccc(O)cc12	TDP1 cell CPT 18µM!
COCCNC(=O)c1oc2ccc3c(c2c1C)C(O)CC(C)(C)O3 (configuration not stated)	none (no result: TDP1 inh)
CC1=NNC(=O)C1CC(=O)N/N=C/C(Br)=C/c1ccccc1 (configuration not stated)	TDP1 cell noCPT 21µM, TDP1 cell CPT 21µM
CCCCC1=CC2=C(c3ccco3)C(=O)C(C)(OC(=O)c3ccc(OC)cc3)C(=O)C2=CO1 (configuration not stated)	none (no result: TDP1 cell noCPT, GCN5L2 inh, PLK1 PBD block, TDP1 cell CPT)
Cn1c(=O)n(Cc2ccccc2)c(=O)c2c1nc1n2CCCN1Cc1ccccc1	TDP1 cell noCPT inconclusive, TDP1 cell CPT inconclusive
Cc1ccc(NC(=O)COc2coc(CN3CCN(c4ccccc4)CC3)cc2=O)cc1	TDP1 cell noCPT 21µM
O=C(Nc1ccccc1)N1CCCC2(CCN(S(=O)(=O)c3ccccc3)CC2)C1	none (no result: PLK1 PBD block, TDP1 inh)
CN(C(=O)CSc1cc(C(=O)c2nccn2C)c2ccccc2n1)c1ccccc1	TDP1 cell noCPT 18µM, TDP1 cell CPT 15µM
CN(Cc1ccc(Cl)s1)C(=O)CCl	TDP1 cell noCPT 1.8µM, VDR inhibitor inconclusive, TDP1 cell CPT 3.3µM
COC(=O)c1ccc2nc(-c3ccc(OC)c(OC)c3)c(Cc3ccsc3)n2c1	TDP1 cell noCPT 23µM, TDP1 cell CPT 16µM (no result: VDR inhibitor, GCN5L2 inh, TDP1 inh)
COc1ccc(C2=NN(C(N)=S)C(c3ccco3)C2)cc1 (configuration not stated)	TDP1 cell CPT inconclusive
CCCOc1ccccc1NC(=O)c1c(-c2ccccc2)noc1C	TDP1 cell noCPT 8.2µM, TDP1 cell CPT inconclusive
CCc1ccc(CNC(=O)C(CC)n2ccc3cc(S(=O)(=O)N4CCCCC4)ccc32)cc1 (configuration not stated)	TDP1 cell noCPT 23.1µM, TDP1 cell CPT inconclusive (no result: PLK1 PBD block)
CCC(=O)N1Cc2cc(C(=O)NCCOC)nc(-c3cccc(-c4ccc(C#N)cc4)c3)c2[C@H]1CCO	TDP1 cell noCPT inconclusive (no result: VDR inhibitor, GCN5L2 inh, TDP1 inh)
Cc1ccccc1Cn1c(=O)c2c(nc3n2CCCN3Cc2ccccc2)n(C)c1=O	TDP1 cell noCPT inconclusive, TDP1 cell CPT 21µM (no result: GCN5L2 inh, TDP1 inh)
COc1ccc([C@@H](NC(=O)OC(C)(C)C)C(=O)OC(C)(C)C)cc1	TDP1 cell noCPT inconclusive, TDP1 cell CPT inconclusive
CC1(C)Cc2cccc(OCC(=O)NCCOc3ccccc3)c2O1	TDP1 cell noCPT inconclusive, VDR inhibitor inconclusive, PLK1 PBD block 21µM, TDP1 cell CPT inconclusive
